Measurements as given in PubChem BioAssay.
Values without a mark were called inactive. The rule behind the calls is not given here.

These compounds were tested against Pantothenate synthetase (Mycobacterium tuberculosis (strain ATCC 25618 / H37Rv)) (UniProt P9WIL5) (assay: Recombinant Mtb pantothenate synthetase (PanC) inhibitors, coupled enzyme, confirmatory (AID 375;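 note: 0% = full reaction with vehicle and 100% = no enzyme background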)). Settings: coupled enzyme assay; at 10 µM, active compounds read high.
Pantothenate synthetase (Mycobacterium tuberculosis (strain ATCC 25618 / H37Rv)), sequence (P9WIL5 whole entry, looked up): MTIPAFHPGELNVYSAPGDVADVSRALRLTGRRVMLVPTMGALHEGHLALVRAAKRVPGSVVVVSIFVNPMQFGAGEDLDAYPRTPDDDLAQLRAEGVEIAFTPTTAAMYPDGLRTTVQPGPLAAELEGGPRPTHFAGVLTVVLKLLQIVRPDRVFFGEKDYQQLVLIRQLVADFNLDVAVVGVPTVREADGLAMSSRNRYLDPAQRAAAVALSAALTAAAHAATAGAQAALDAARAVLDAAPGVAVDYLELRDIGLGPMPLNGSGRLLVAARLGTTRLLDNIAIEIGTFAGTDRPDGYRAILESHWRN
Work on `COc1cc(CN2CCN(C(=O)CC(C)C)CC2)cc(OC)c1O` yielded an inhibition of 0%.
In the case of `CCOC(=O)N1CCN(c2cc3[nH]c(=S)[nH]c3cc2F)CC1`, the inhibition was 2%.
With `COc1ccc(NC(=O)C23CCC(C)(C(=O)C2)C3(C)C)cc1` (stereo unspecified) the inhibition was 0%.
Compound `Nc1nnn(Cc2ccccc2)n1` has an inhibition of 0%.
`CSc1nc(N2CCOCC2)c2ccccc2n1` showed an inhibition of 0%.
`Cc1cc(-n2c(C)cc(C(=O)CSc3nc4ccccc4c(=O)n3Cc3ccco3)c2C)no1` gave an inhibition of 0%.
Work on `COc1ccc(NC(=O)CSc2nc3c(c(=O)n2-c2ccc(F)cc2)SCC3)c(OC)c1` yielded an inhibition of 0%.
For `CCOc1cccc(-c2nnc3n2N=C(c2cc(OC)ccc2OC)CS3)c1`, the inhibition was 8%.
For `CCN(CC)S(=O)(=O)c1ccc(N2CCCC2)c(C(=O)OCC(=O)/C(C#N)=C(\C)N)c1`, the inhibition was 6%.
`O=S(=O)(Cc1ccccc1)N1CCN(Cc2ccccc2)CC1` showed an inhibition of 5%.
`CCOC(=O)N1CCN(C(=O)c2ccc3c(=O)n(CCc4ccccc4)c(=O)[nH]c3c2)CC1` showed an inhibition of 0%.
Work on `CC(C)(C)c1nnc(NC(=O)C2CCN(c3ncccn3)CC2)s1` yielded an inhibition of 1%.
With `Cc1ccc(Cn2c(SCC(N)=O)nc3c2c(=O)n(C)c(=O)n3C)cc1` the inhibition was 0%.
Compound `O=C(Nc1ccc(Cl)cc1)C1CC=CCC1C(=O)OCC(F)(F)C(F)F` (stereo unspecified) has an inhibition of 0%.
Work on `CCOc1ccc(CN2C(=O)c3ccccc3C2C(=O)NCc2cccnc2)cc1` (stereo unspecified) yielded an inhibition of 0%.
Compound `CN1CCN(CCCNC(=O)Cn2ncc3c4ccccc4n(C)c3c2=O)CC1` has an inhibition of 0%.
